Laboratory results taken from publication PMC4336329 (PLoS ONE, 2015).
Out of some 310,000 compounds screened, about 14,000 (4.5%) showed an effect of 50% or more. Effects have a minus sign here. The full list was thinned out, with strong results kept by preference.

molecular target: human ether-à-go-go-related gene (hERG) potassium channel (human, UniProt Q12809); assay: primary screen, population patch clamp on CHO cells stably expressing hERG; higher = less effect of the substance
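Also: peak tail current of the secondary pulse compared with the same well before compound.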

Sequence of human ether-à-go-go-related gene (hERG) potassium channel (Q12809 whole entry, looked up): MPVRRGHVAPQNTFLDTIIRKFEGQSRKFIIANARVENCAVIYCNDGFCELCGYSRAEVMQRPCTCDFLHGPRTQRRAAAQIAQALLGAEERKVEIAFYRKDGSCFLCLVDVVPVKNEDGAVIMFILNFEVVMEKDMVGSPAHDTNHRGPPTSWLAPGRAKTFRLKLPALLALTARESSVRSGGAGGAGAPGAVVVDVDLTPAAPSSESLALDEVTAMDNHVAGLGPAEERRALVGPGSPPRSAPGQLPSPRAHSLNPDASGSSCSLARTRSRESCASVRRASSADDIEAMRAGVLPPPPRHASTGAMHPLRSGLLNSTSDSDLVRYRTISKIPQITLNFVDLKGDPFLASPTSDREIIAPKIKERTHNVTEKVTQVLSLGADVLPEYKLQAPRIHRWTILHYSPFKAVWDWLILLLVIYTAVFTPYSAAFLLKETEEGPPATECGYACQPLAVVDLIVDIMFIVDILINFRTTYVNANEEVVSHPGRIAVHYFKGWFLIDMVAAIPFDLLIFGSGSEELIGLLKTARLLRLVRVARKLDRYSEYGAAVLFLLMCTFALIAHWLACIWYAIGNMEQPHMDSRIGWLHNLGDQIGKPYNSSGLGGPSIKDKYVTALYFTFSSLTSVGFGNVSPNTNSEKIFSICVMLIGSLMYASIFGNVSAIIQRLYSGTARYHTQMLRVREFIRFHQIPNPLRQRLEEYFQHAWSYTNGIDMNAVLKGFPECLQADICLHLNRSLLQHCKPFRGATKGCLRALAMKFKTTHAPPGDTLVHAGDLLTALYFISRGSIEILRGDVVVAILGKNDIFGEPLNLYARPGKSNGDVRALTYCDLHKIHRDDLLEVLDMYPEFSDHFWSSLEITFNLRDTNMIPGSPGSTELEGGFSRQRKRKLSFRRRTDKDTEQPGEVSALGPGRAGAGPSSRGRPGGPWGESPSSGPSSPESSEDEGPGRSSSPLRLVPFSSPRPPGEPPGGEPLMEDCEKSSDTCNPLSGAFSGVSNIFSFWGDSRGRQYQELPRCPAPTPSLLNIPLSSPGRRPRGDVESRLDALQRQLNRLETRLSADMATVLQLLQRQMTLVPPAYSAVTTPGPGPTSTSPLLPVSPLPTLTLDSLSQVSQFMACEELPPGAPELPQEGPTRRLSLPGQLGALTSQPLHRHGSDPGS

In order of falling “hERG current change (%, negative = inhibition) at 10uM” value:
1. O=C(Nc1cccc(Cl)c1)Nc1cnccn1  29.1%
2. C=CCOC(=O)C(=O)/C=C/c1c(C)n(C)n(-c2ccccc2)c1=O  27.2%
3. COc1ccccc1NCCC(=O)OCC(=O)NCc1ccco1  23.7%
4. Cc1ccc(C(=O)NC(=S)NCCN2CCOCC2)cc1  23.3%
5. CN(C(=O)c1ccc(NC(=O)Cc2ccc(NC(=O)C3CCN(C(=O)C4CCCC4)CC3)cc2)cc1)C1CC1  22.8%
6. COc1cc(/C=C(\C#N)C(=O)Nc2cccc(C(=O)O)c2)ccc1OCc1ccc(F)cc1  22.6%
7. CNC(=S)N/N=C/c1cc(C)ccc1C  20.7%
8. BrCC(Br)C1CCC(Br)C(Br)C1 (stereo not drawn)  20.6%
9. Cc1ccc(S(=O)(=O)N2CCN(CC(=O)N3CCOCC3)CC2)cc1  16.8%
10. CCN(c1ccc(OC)cc1)S(=O)(=O)c1nnc(NC(=O)c2ccccc2Cl)s1  15.5%
11. O=C(CCNC(=O)c1ccco1)Nc1ccccc1  15%
12. c1ccc(-n2nnnc2CN2CCOCC2)cc1  14.8%
13. O=C(CN1CCN(S(=O)(=O)c2ccc(Cl)s2)CC1)N1CCOCC1  14.4%
14. Cc1cc(C)n(C(=O)Cn2nc(C)c(Br)c2C)n1  14%
15. COc1ccc(/C=C(\NC(=O)c2ccc(Cl)cc2)C(=O)NCCCN2CCOCC2)cc1OC  13.9%
16. CCOC(=O)C1(CC2CCCCO2)CCN(Cc2nccn2-c2cccc(C)c2)CC1 (stereo not drawn)  13.2%
17. Cc1ccc(CN2CCN(Cc3cn(C)nc3C)CC2CCO)o1 (stereo not drawn)  12.4%
18. COc1ccc(/C=C(/NC(=O)c2ccccc2)C(=O)NCCN2CCOCC2)cc1OC  11.6%
19. COc1ccccc1CNC(=O)CCS(=O)(=O)Cc1ccc(C)cc1  11.3%
20. O=C(NNC(=O)c1ccncc1)Nc1ccc([N+](=O)[O-])cc1  11.2%
21. O=C(CCNc1ccc(Cc2ccncc2)cc1)c1cccc([N+](=O)[O-])c1  11%
22. O=C(CN1CCN(S(=O)(=O)c2ccccc2)CC1)N1CCCCC1  10.8%
23. COc1cc(OC)c(C2=NOC(C(=O)Nc3ccc4c(c3)OCO4)C2)cc1Cl (stereo not drawn)  10.7%
24. O=C(CCNC(=O)c1ccco1)Nc1ccccc1OC(F)F  10.4%
25. COc1cccc(CN2CCNC(=O)C2CC(=O)NCCc2ccccn2)c1 (stereo not drawn)  9.8%
26. CC(=O)/C(C(=N)N1CCN(C(c2ccccc2)c2ccccc2)CC1)=C(\C)O  8.3%
27. CCOC(=O)[C@H]1[C@H]2COc3ccc(C)cc3[C@@H]2N2C(=O)CN(CC3CCCO3)C(=O)[C@@]12C (stereo partly drawn)  7.72%
28. Cc1cc(OCC(=O)NC(C)(C)C)ccc1Cl  7.04%
29. CCOc1ccc2nc(NCCNC(=O)c3cc(OC)c(OC)c(OC)c3)c(C#N)cc2c1  5.24%
30. COc1ccccc1-c1cc(C(=O)NCCc2ccccc2)no1  5.18%
31. COc1ccc(CCNC(=O)CCCCC(=O)NCCc2ccc(OC)c(OC)c2)cc1OC  4.7%
32. O=C(CCc1ccccc1)Nc1ncc([N+](=O)[O-])s1  2.96%
33. Cc1ccc(CNC(=O)C2CCC(=O)N2Cc2ccccc2Cl)cc1 (stereo not drawn)  2.52%
34. Cc1ccc(CNC(=O)CCCNC(=O)c2ccc(Cl)cc2)n1C  2.05%
35. Cc1nn(C(C)C(=O)NCCN2CCCC2)c(=O)c2c1sc1ccccc12 (stereo not drawn)  1.56%
36. Cc1ccnc(NC(=O)C2CCN(S(=O)(=O)c3ccc4c(c3)CC(C)N4C(=O)C3CCC3)CC2)c1 (stereo not drawn)  -0.431%
37. COc1ccc2c(c1)O[C@@]1(CCCC[C@@H]1C)CC2=O  -1.09%
38. Nc1ccc(SCCN2C(=O)c3ccccc3C2=O)cc1  -1.22%
39. COc1ccc(C(=O)NCCNc2ccc([N+](=O)[O-])cc2)cc1OC  -1.31%
40. O=[N+]([O-])c1ccc(NCc2ccncc2)cc1  -3.55%
41. CC1CCN(C(c2cc3cc4c(cc3[nH]c2=O)OCO4)c2nnnn2CC2CCCO2)CC1 (stereo not drawn)  -3.99%
42. O=C(NC(=S)NCCN1CCOCC1)c1ccc(F)cc1  -4.01%
43. CCC(C)Sc1nc2c(c(=O)[nH]c(=O)n2C)n1C (stereo not drawn)  -4.04%
44. COC(=O)c1ccc2c(c1)NC1=C(C(=O)CC(C)(C)C1)C(c1ccncc1)N2 (stereo not drawn)  -4.48%
45. Cn1nnnc1Sc1ncnc2scc(-c3ccccc3Br)c12  -4.66%
46. O=C(Nc1ccccc1C(=O)Nc1ccncc1)c1ccc([N+](=O)[O-])cc1  -4.77%
47. CCOC(=O)C1(CC2CCCCO2)CCN(Cc2nc(C(C)C)cs2)CC1 (stereo not drawn)  -5.24%
48. COc1ccc(CCN(C)C2CC(=O)N(c3ccccc3)C2=O)cc1OC (stereo not drawn)  -5.77%
49. CCOc1ccc(NC(=O)COC(=O)CC2CCCCC2)cc1  -6.75%
50. CNC(=O)NC(=O)C(C)OC(=O)c1cc2c(s1)CCCCC2 (stereo not drawn)  -7.89%
51. Cn1c(C(=O)N2CCN(c3nc4ccccc4s3)CC2)cc2sccc21  -8.35%
52. COc1ccc(N(CC(=O)Nc2cccc(C(C)=O)c2)S(C)(=O)=O)cc1OC  -10.5%
53. COc1ccc2nc(NCCCNC(=O)c3cc(OC)c(OC)c(OC)c3)c(C#N)cc2c1  -11%
54. O=C(NCCN1CCOCC1)/C(=C/c1ccccc1)NC(=O)c1ccccc1  -16.4%
55. COc1ccccc1C(=O)NCCCNc1ccc([N+](=O)[O-])cc1  -19.2%
56. CCOC(=O)C1(CC2CCCCO2)CCN(Cc2nc3ccccc3[nH]2)CC1 (stereo not drawn)  -19.5%
57. C=CCSc1nnnn1-c1ccc(OC)cc1  -20%
58. COC(=O)C(CC(C)C)NC(=O)c1ccc([N+](=O)[O-])cc1 (stereo not drawn)  -23.2%
59. Cn1c(Cn2nnc3ccccc32)nnc1SCC(=O)N1c2ccccc2CCc2ccccc21  -23.6%
60. O=C(CCNC(=O)c1ccco1)Nc1ccc(OC(F)F)cc1  -23.8%
61. O=C(CN1CCN(S(=O)(=O)c2cccc(Cl)c2)CC1)N1CCCCC1  -24.8%
62. O=C(NCc1ccco1)c1cc([N+](=O)[O-])ccc1N1CCOCC1  -25.4%
63. COc1ccc(/C=C(\NC(=O)c2ccccc2)C(=O)NCCN2CCOCC2)cc1  -34.3%
64. Cc1ccc(N(Cc2cc(=O)[nH]c3ccccc23)C(=O)c2ccco2)cc1  -34.4%
65. COc1ccc(C(=O)NCCNc2ccc([N+](=O)[O-])cc2)cc1  -40.9%
66. CCOC(=O)C1(CCOC)CCN(Cc2cccc(OCc3ccccc3)c2)CC1  -42.4%
67. O=C(NCCCCC(NC(=O)c1ccc([N+](=O)[O-])cc1)C(=O)O)c1ccc([N+](=O)[O-])cc1 (stereo not drawn)  -44.7%
68. CCCCc1ncc(CN2CCC(CC3CCCCO3)(C(=O)OCC)CC2)[nH]1 (stereo not drawn)  -45%
69. O=C(NCCNc1ccc([N+](=O)[O-])cc1)c1cc(F)c(F)cc1Cl  -45.1%
70. O=C(NCCc1ccc(OC(F)F)cc1)C1CC(=O)N(c2ccc3c(c2)OCCO3)C1 (stereo not drawn)  -47.6%
71. CCOc1ccc2nc(NCCCNC(=O)c3cc(OC)c(OC)c(OC)c3)c(C#N)cc2c1  -51.3%
72. O=C(CCNC(=O)c1ccco1)Nc1ccc(SC(F)F)cc1  -52.7%
73. O=C(NCCNc1ccc([N+](=O)[O-])cc1)c1ccc(Cl)cc1  -52.8%
74. O=C(CN1CCN(S(=O)(=O)c2ccc(Cl)c(Cl)c2)CC1)N1CCCCC1  -53.5%
75. O=C(CCNc1ccc(Cc2ccncc2)cc1)c1ccc([N+](=O)[O-])cc1  -56.8%
76. CCOC(=O)C1(CC2CCCCO2)CCN(Cc2cc(F)ccc2-n2cccn2)CC1 (stereo not drawn)  -57.1%
77. COc1cc(C(=O)NCCCNc2ccc([N+](=O)[O-])cc2)cc(OC)c1OC  -57.6%
78. O=C(Nc1ccc(Nc2ccncc2)cc1)c1ccc([N+](=O)[O-])cc1  -59.5%
79. Cc1ccc(C(=O)N/C(=C\c2ccccc2)C(=O)NCCN2CCOCC2)cc1  -62.4%
80. CCOC(=O)C1(CCOc2ccccc2)CCN(Cc2cccc(O)c2)CC1  -63.1%
81. COc1ccc(/C=C(\NC(=O)c2ccc(C)cc2)C(=O)NCCN2CCOCC2)cc1  -64.6%
82. Cc1cc(Cl)c(C)c(S(=O)(=O)N2CCN(CC(=O)N3CCOCC3)CC2)c1Cl  -64.8%
83. CCOC(=O)C1(CCOc2ccccc2)CCN(Cc2cccc(F)c2)CC1  -65.4%
84. Cc1ccc(C(=O)N/C(=C\c2ccc(Cl)cc2)C(=O)NCCCN2CCOCC2)cc1  -72.5%
85. Cc1ccc(C(=O)N/C(=C\c2ccc(F)cc2)C(=O)NCCN2CCOCC2)cc1  -75.6%
86. CCOC(=O)C1(CCOc2ccccc2)CCN(Cc2cccc(OC)c2)CC1  -76.1%
87. COC(=O)C(CCCCNC(=O)c1ccc([N+](=O)[O-])cc1)NC(=O)c1ccc([N+](=O)[O-])cc1 (stereo not drawn)  -76.3%
88. CCOC(=O)C1(CC2CCCCO2)CCN(Cc2c(C)cc(C)cc2-n2cccn2)CC1 (stereo not drawn)  -77.8%
89. CCOC(=O)C1(CCOc2ccccc2)CCN(Cc2cc(OC)cc(OC)c2)CC1  -79.8%
90. CCOC(=O)C1(CCOc2ccccc2)CCN(Cc2cccc(OCCO)c2)CC1  -83.4%
